Test system: MAP4K4
Conditions: concentration: 1 μM, replicates: in singlicate; n = 1
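Further: KINOMEscan kinase panel screen.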

| Structure (SMILES) | %Inh |
| --- | --- |
| COc1ccc(Nc2nccc(NCCNC(=O)c3cc4ccccc4s3)n2)cc1 [GSK1379896] | 1% |
| Clc1ccc(-c2nn3ncccc3c2-c2ccnc(Nc3ccc4c(c3)OCCO4)n2)cc1 [GW829116] | 12% |
| O=C(Nc1cccc(-c2nn3ncccc3c2-c2ccnc(Nc3ccccc3)n2)c1)c1c(F)cccc1F [GSK198271] | 33% |
| Nc1ncc(-c2ccc3nccc(-c4ccncc4)c3c2)cc1S(=O)(=O)N1CCOCC1 [GSK1627798] | 0% |
| Cl.c1ccc(-c2ccc3c(Nc4ccc5[nH]ccc5c4)ccnc3c2)nc1 [GW440138] | 12% |
| COc1cccc(C2=C(Nc3ccc(Cl)c(C(=O)O)c3)C(=O)NC2=O)c1 [SB-390769] | 100% |
| O=C(Nc1n[nH]c2cc(-c3ccoc3)ccc12)C1CC1 [SB-738481] | 10% |
| CCS(=O)(=O)c1ccc(OC)c(Nc2nccc(-c3c(-c4cccc(NC(=O)c5c(F)cccc5F)c4)nn4ncccc34)n2)c1 [GSK326180] | 3% |
| CN(c1ccc(NC(=O)Nc2cc(C(F)(F)F)ccc2F)cc1)c1ccnc(Nc2ccc(S(N)(=O)=O)cc2)n1 [GW809893] | 97.7% |
| Oc1cc(Nc2ccnc3cc(I)ccc23)ccc1F [GW552771] | 67% |
| CC(=O)N1CCN(c2ccc(Nc3nccc(-c4sc(C(C)C)nc4-c4cccc(NS(=O)(=O)c5cccc(Cl)c5)c4)n3)cn2)CC1 [GSK1660437] | 13% |
| Cn1cc(-c2ccc3c(c2)CCN3C(=O)Cc2cccc(Cl)c2)c2c(N)ncnc21 [GSK2606590] | 0% |
| COc1ccc(-c2coc3ccc(-c4nnc(SCc5ccc(OC)c(C(F)(F)F)c5)o4)cc23)cc1 | 6% |
| CC(C)c1nc(-c2cccc(NS(=O)(=O)c3c(F)cccc3F)c2F)c(-c2ccnc(Nc3ccc(N4CCOCC4)nc3)n2)s1 [GSK2008607] | 40% |
| Cn1cc(-c2ccc3c(c2)CCN3C(=O)Cc2cccc(F)c2)c2c(N)ncnc21 [GSK2603358] | 0% |
| COc1cc2c(cc1OCCN1CCNCC1)ncc1c3ccc(C#N)cc3[nH]c21 | 32% |
| Cc1ccc(S(=O)(=O)Nc2ccc(Nc3nccc(Nc4cccc5[nH]ncc45)n3)cc2)cc1 [GSK581271] | 0% |
| Cc1ccc(C)c(NC(=O)NC2CCN(c3ccnc(Nc4ccc(F)cc4)n3)C2)c1 (stereo not shown) [GSK1379720] | 0% |
| CN1CCN(Cc2cccc(-c3ccc4c(Nc5ccc(Oc6ccccc6)cc5)ccnc4c3)c2)CC1 [GW578342] | 0% |

| Structure (SMILES) | %Inh |
| --- | --- |
| COc1cc(Nc2nccc(-c3c(-c4cccc(NC(=O)c5c(F)cccc5F)c4)nn4ccccc34)n2)cc(OC)c1OC [GSK323521] | 0% |
| Cc1cccc(Nc2nc(N[C@H]3CCNC3)ncc2C(N)=O)c1.Cl [GSK2197149] | 73% |
| Nc1n[nH]c2cnc(-c3ccccc3)cc12 [SB-642124] | 17% |
| Cc1occc1-c1ncc(OC[C@@H](N)Cc2c[nH]c3ccccc23)cc1-c1ccc2[nH]nc(C)c2c1.O=C(O)C(F)(F)F [GSK682037] | 99.2% |
| CSc1cccc2c(-c3ccncn3)c(-c3ccc(F)cc3)nn12 [GW514786] | 2% |
| C[C@@H]1CC[C@@H](C(=O)Nc2ccccc2)CN1c1cc(-c2ccc3c(N)n[nH]c3c2)nc(N)n1 [GSK2286062] | 0% |
| CN(C)Cc1ccc(-c2ccc3c(Nc4ccc(Oc5ccccn5)cc4)ccnc3c2)o1 [GW567148] | 6% |
| COc1cc(Nc2ncc3c(C)nc(-c4cc5ccccc5[nH]4)n3n2)cc(OC)c1OC [GW869516] | 19% |
| Cn1cc(-c2[nH]c3cc(NC(=O)[C@H](N)C4CCCCC4)cc4c3c2C=NNC4=O)cn1 | 48% |
| FC(F)(F)c1ccc(/C=C/c2cncnc2Nc2ccc3[nH]c(Cc4ccccc4)nc3c2)cc1 [GW709199] | 0% |
| CCCCc1nn2ncccc2c1-c1ccnc(Nc2ccc(N3CCN(C)CC3)cc2)n1 [GW684941] | 0% |
| COCCOCCOc1cc2ncc3c4ccc(C#N)cc4[nH]c3c2cc1OC | 42% |
| COc1cccc(-c2ccc3c(NC(=O)C4CC4)n[nH]c3n2)c1 [SB-710903] | 53% |
| COc1cc(Nc2nccc(N3CCC(NC(=O)c4cc5ccccc5s4)C3)n2)cc(OC)c1OC (stereo not shown) [GSK1379760] | 25% |
| COC(=O)Nc1nc2cc(Oc3ccc(NC(=O)Nc4cc(C(F)(F)F)ccc4F)cn3)ccc2[nH]1.Cl.Cl [GW681170] | 3% |
| COc1cc(Nc2nccc(N3CCC(NC(=O)Nc4cccc(C(C)=O)c4)C3)n2)cc(OC)c1OC (stereo not shown) [GSK1379753] | 3% |
| c1ccc(-c2cnc3nccnn23)cc1 [AH20685] | 0% |
| CN1CCN(CCCNc2nccc(-c3c(-c4ccc(F)cc4)nn4cc(C(F)(F)F)ccc34)n2)CC1 [GW621581] | 33% |
